# Values joined by “and” are separate entries in the source; they are usually repeats but may differ in a detail not shown here. Equal values may be shown once. Inconclusive results are not listed. Active and inactive are the calls of the source. Unless noted, no stated cut-off is given here; in the data, active means parasite load remaining mostly below about 12% (no sharp cut-off); inactive means mostly above about 10%.
# What was measured:
# [1] = biological target: ATP-dependent translocase ABCB1 (Homo sapiens) (UniProt P08183); test: P-glycoprotein substrate transport blockade – cell-based (AID 377; in the data active means fluorescence slope change above about 50%); conditions: MDR1-expressing cells, fluorescent substrate accumulation slope; stronger effect = higher value; concentration not given here
# Chain of ATP-dependent translocase ABCB1 (Homo sapiens) (P08183 whole entry, looked up): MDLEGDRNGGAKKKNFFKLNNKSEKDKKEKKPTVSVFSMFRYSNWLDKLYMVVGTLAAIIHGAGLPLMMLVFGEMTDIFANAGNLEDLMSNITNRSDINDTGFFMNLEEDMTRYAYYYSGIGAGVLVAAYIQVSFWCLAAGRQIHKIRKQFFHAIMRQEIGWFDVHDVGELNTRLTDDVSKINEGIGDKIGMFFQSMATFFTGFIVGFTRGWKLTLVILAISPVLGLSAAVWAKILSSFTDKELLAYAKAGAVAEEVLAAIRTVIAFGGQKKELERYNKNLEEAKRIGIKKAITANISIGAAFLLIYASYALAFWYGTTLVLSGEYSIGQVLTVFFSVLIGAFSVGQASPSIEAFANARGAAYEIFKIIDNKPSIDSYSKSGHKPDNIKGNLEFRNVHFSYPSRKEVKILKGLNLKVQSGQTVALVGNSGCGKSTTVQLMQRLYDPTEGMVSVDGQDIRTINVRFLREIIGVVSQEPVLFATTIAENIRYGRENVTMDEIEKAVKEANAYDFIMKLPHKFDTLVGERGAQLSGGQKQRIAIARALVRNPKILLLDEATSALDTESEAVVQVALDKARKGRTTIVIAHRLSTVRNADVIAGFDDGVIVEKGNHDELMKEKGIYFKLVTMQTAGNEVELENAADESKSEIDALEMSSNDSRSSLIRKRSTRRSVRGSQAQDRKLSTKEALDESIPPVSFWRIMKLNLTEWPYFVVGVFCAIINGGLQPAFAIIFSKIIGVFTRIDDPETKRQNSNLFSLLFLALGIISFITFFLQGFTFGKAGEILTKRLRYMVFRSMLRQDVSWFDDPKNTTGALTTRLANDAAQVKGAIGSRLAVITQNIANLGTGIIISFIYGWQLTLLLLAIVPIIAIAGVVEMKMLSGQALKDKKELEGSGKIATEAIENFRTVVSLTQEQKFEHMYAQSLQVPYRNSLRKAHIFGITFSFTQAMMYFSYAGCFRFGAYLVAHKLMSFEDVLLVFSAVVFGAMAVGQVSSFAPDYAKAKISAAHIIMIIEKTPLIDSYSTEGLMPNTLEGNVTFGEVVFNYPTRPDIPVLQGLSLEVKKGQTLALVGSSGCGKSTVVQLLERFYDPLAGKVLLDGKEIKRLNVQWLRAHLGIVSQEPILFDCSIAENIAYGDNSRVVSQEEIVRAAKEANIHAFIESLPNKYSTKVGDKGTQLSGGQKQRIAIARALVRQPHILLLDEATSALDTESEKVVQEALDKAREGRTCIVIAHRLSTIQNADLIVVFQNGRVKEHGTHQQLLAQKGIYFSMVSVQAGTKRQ
# [2] = P. berghei load reduction in hepatocytes – cell-based, HepG2, luciferase luminescence, HepG2 viability, primary screen (AID 624349);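 further: 100% = mean of DMSO negative control wells on the same plate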; conditions: P. berghei liver stage in HepG2, luciferase luminescence, concentration not given here; parasite load remaining: stronger effect = lower value; viability: measured here: HepG2 viability without parasites
# [3] = viability loss with induced miR-34 in A549 – imaging, A549 dox-inducible miR-34, nuclei and caspase counts, primary screen (AID 1347080;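 active means compounds whose cell count with miR-34 switched on is under 0.7 times the count with it off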); conditions: A549 miR-34 inducible, Hoechst nuclei count, 48 h
# [4] = galactose survival enhancers in mitochondrial complex I cybrids – cell-based, galactose medium, ATP luminescence, primary screen (AID 1645843;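 active means z-score of at least 1.8 in each of two replicates, scored against plate mean and spread of sample wells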;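 further: positive z means more ATP and so rescue of galactose-driven cybrid death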); conditions: complex I mutant cybrid cells, 72 h, stronger effect = higher value
# [5] = compounds altering circadian rhythm period length – cell-based, LOPAC library, luminescence reporter (AID 2774; call rule not given here;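 further: values are relative to mean of DMSO wells on each plate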); conditions: circadian reporter cells, at 7 µM, actives lie on both sides
# [6] = tested on: Hepatitis C virus NS3 helicase; test: blockers of NS3h binding to ssDNA – biochemical, fluorescence polarization, LOPAC1280 library, primary screen (AID 687035; in the data active means inhibition above about 37%); conditions: Purified HCV NS3 helicase, Cy5-dT15 ssDNA binding fluorescence polarization; stronger effect = higher value; concentration not given here
# [7] = compounds altering Cy5-DNA-NS3h complex signal – biochemical, LOPAC1280, artefact control for HCV NS3 helicase inhibitor project (AID 687037; call rule not given here); conditions: Cy5-DNA-NS3h complex fluorescence interference counterscreen
# [8] = chitosan synthesis blockers in C. neoformans – flow cytometry, Cibacron Brilliant Red staining (AID 1347148; call rule not given here;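 further: compound exposure lasted three days at 37 degrees C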); conditions: Cryptococcus neoformans chitosan, stronger effect = lower value; at 10 µM unless noted
# [9] = compounds altering viability of human ES cells (AID 493140; call rule not given here;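 further: cells exposed to compounds for four days before counting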); conditions: human embryonic stem cell survival screen; stronger effect = higher value
# [10] = stronger effect = lower value, cell number ratio, induced over uninduced
# [11] = measured here: relative caspase fold change +Dox/-Dox
# [12] = measured here: total cells with miR-34 induction, stronger effect = lower value
# [13] = measured here: total cells without miR-34 induction
structure (smiles),measurement,setting,value
COC1=C[C@@H]2C3=C([C@@H]2C1=O)[C@@H](NC(C)=O)CCc1cc(OC)c(OC)c(OC)c13,fluorescence slope change,[1],70.2% (active)
same,parasite load remaining,[2],62.8% (inactive)
same,viability,[2],107%
same,fold change,[3]; [10],0.865 (inactive)
same,fold change,[3]; [11],1.41
same,cell count,[3]; [12],9450
same,cell count,[3]; [13],10900
CCCCCC=CCC=CCC=CCC=CCCCC(=O)Nc1ccc(O)cc1,fold change,[3]; [10],0.829 (inactive)
same,fold change,[3]; [11],1.13
same,cell count,[3]; [12],7710
same,cell count,[3]; [13],9290
same,z-score,[4],-1.44 (inactive)
NC(CCCCCP(=O)(O)O)C(=O)O (stereo unspecified),period change,[5],-0.03 h (inactive)
same,inhibition,[6],-1% (inactive)
same,fluorescence ratio (interference),[7],1 (inactive)
same,fold change,[3]; stronger effect = lower value,1.02 (inactive)
same,fold change,[3]; [11],2.45
same,cell count,[3]; [12],10400
same,cell count,[3]; [13],10200
same,z-score,[4],0.42 (inactive)
C=C1[C@@H](O)[C@]23C[C@@H]1[C@@H](O)C[C@H]2[C@@]12C4[C@@H]3C[C@@H]1[C@@](C)(CC[C@@H]2O)CN4CC,parasite load remaining,[2],76.8% (inactive)
same,viability,[2],104%
same,fold change,[3]; [10],0.894 (inactive)
same,fold change,[3]; [11],0.861
same,cell count,[3]; [12],8910
same,cell count,[3]; [13],9970
CN1C[C@H](C(=O)N[C@]2(C)C[C@@]3(O)C4CCCN4C(=O)[C@H](Cc4ccccc4)N3C2=O)C=C2c3cccc4[nH]cc(c34)C[C@H]21 (stereo partly specified),parasite load remaining,[2],49.1% (inactive)
same,viability,[2],102%
same,fold change,[3]; [10],0.836 (inactive)
same,fold change,[3]; [11],6.73
same,cell count,[3]; [12],10900
same,cell count,[3]; [13],13000
CCN1C[C@]2(C)CC[C@H](O)[C@]34C1[C@H](C[C@H]23)[C@@]1(O)C[C@H](OC)[C@H]2C[C@@H]4[C@@H]1C2O (stereo partly specified),parasite load remaining,[2],57.3% (inactive)
same,viability,[2],100%
same,fold change,[3]; [10],0.863 (inactive)
same,fold change,[3]; [11],1.17
same,cell count,[3]; [12],9000
same,cell count,[3]; [13],10400
CO[C@H](C)C(O)(C(=O)OCC1=CCN2CC[C@H](O)[C@@H]12)C(C)C (stereo partly specified),parasite load remaining,[2],69.7% (inactive)
same,viability,[2],101%
same,fold change,[3]; [10],0.879 (inactive)
same,fold change,[3]; [11],1.23
same,cell count,[3]; [12],8290
same,cell count,[3]; [13],9440
Cc1c(C(=O)c2cccc3ccccc23)c2cccc3c2n1[C@@H](CN1CCOCC1)CO3,fold fluorescence,[8],4.51 (inactive)
C=C[C@]12CN(C)[C@@H]3[C@H]4COC(CC41)[C@]1(C(=O)Nc4ccccc41)[C@@H]32,parasite load remaining,[2],100% (inactive)
same,viability,[2],94.8%
same,fold change,[3]; [10],0.845 (inactive)
same,fold change,[3]; [11],1.55
same,cell count,[3]; [12],8470
same,cell count,[3]; [13],10000
CCN1C[C@@]2(COC)C3[C@@H](OC)[C@H]4[C@@H]1[C@@]3(C1C[C@@]3(O)[C@H](OC(=O)c5ccccc5)C1[C@]4(OC(C)=O)[C@@H](O)[C@H]3OC)[C@@H](OC)C[C@H]2O (stereo partly specified),survival,[9],3.83 (inactive)
same,parasite load remaining,[2],56% (inactive) and 73.1% (inactive)
same,viability,[2],104% and 80.1%
same,fold change,[3]; stronger effect = lower value,0.874 (inactive)
same,fold change,[3]; [11],1.14
same,cell count,[3]; [12],8650
same,cell count,[3]; [13],9900
CN1[C@@H]2CC(=O)C[C@H]1[C@H](O)C2,parasite load remaining,[2],87.8% (inactive)
same,viability,[2],81.1%
same,fold change,[3]; [10],0.914 (inactive)
same,fold change,[3]; [11],0.592
same,cell count,[3]; [12],8350
same,cell count,[3]; [13],9140
CN1CCC2=C[C@H](O)[C@H]3OC(=O)c4cc5c(cc4[C@H]3[C@@H]21)OCO5,parasite load remaining,[2],42.8% (inactive)
same,viability,[2],96.9%
same,fold change,[3]; [10],0.881 (inactive)
same,fold change,[3]; [11],1.04
same,cell count,[3]; [12],6350
same,cell count,[3]; [13],7210
CCCCCCCCCCCCCCCCOC[C@H](O)COP(=O)([O-])OCC[N+](C)(C)C,fold fluorescence,[8],3.83 (inactive)
C[C@@H]1O[C@@H](O[C@@H]2C=C3CCC4C(CC[C@]5(C)[C@@H](c6ccc(=O)oc6)CC[C@]45O)[C@@]3(C)CC2)[C@H](O)[C@H](O)[C@H]1O (stereo partly specified),parasite load remaining,[2],0.58% (inactive)
same,viability,[2],13.4%
same,fold change,[3]; [10],1.51 (inactive)
same,fold change,[3]; [11],0.74
same,cell count,[3]; [12],696
same,cell count,[3]; [13],460
CC(Cc1ccccc1)NCCC(c1ccccc1)c1ccccc1 (stereo unspecified) (tested in a mixture with another compound),parasite load remaining,[2],65.1% (inactive)
same,viability,[2],77.8%
same,fold change,[3]; stronger effect = lower value,0.804 (inactive)
same,fold change,[3]; [11],1.52
same,cell count,[3]; [12],5460
same,cell count,[3]; [13],6790
COC1=CC(=O)O[C@@H](/C=C/c2ccccc2)C1,survival,[9],16.6 (inactive)
same,parasite load remaining,[2],26.1% (inactive) and 89.1% (inactive)
same,viability,[2],46.2% and 90.2%
same,fold change,[3]; stronger effect = lower value,0.899 (inactive)
same,fold change,[3]; [11],1.34
same,cell count,[3]; [12],8920
same,cell count,[3]; [13],9920
COc1cc(C(=O)OC2C[C@H]3CC[C@@H](C2)N3C)ccc1O (stereo partly specified),parasite load remaining,[2],90.6% (inactive)
same,viability,[2],98.9%
same,fold change,[3]; stronger effect = lower value,0.903 (inactive)
same,fold change,[3]; [11],1.48
same,cell count,[3]; [12],8240
same,cell count,[3]; [13],9120
